High-throughput results from PubChem BioAssay.
GPT2 inhibitor = Primary qHTS assay for inhibitors of Glutamate pyruvate transaminase 2 (GPT2); Potency, µM (top dose mostly 57.7 µM), for inactives: at the top dose activity change, negative = inhibition, most hits filed as inhibitors; 100,000 tested, 0.25% active; AID 1671188, 2021; Recombinant GPT2, coupled pyruvate oxidase/HRP Amplex Red fluorescence; note: potency is the fitted concentration of half-maximal effect; nearly all actives have a fitted effect of over 60% in size
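Recombinant GPT2 (10ng/uL) with 250uM a-KG and 2mM L-alanine, 30 min at room temperature, in HEPES pH 7.5 buffer. Pyruvate detected by pyruvate oxidase/HRP/Amplex Red fluorescence after 30 min in the dark; AOA (50uM) as positive control.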
SNCA expr inhib = Primary qHTS assay for inhibitors of alpha-synuclein gene (SNCA) expression; Potency, µM (titrated, usually from 57.2 µM), inactives show top-dose activity change, negative = inhibition, hits mostly inhibitors; HEK-293 SNCA-luciferase knock-in, luminescence, 24 h; 140,000 tested, 0.17% active;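 note: potency is the fitted concentration of half-maximal effect; plate controls were DMSO cells for no effect and cell-free wells for full effect; nearly all actives have a fitted effect of over 45% in size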
HEK293 viab = GF-AFC viability counterscreen for inhibitors of alpha-synuclein gene (SNCA) expression; HEK-293-SNCA-luc viability, GF-AFC fluorescence, 24 h; Potency, µM (highest dose often 57.1 µM), inactives show at the top dose activity change, negative = cytotoxicity, usual class: cytotoxic; 150,000 tested, 0.12% active; AID 1671193, 2021;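 note: potency is the fitted concentration of half-maximal effect; 0% = DMSO-treated cells and -100% = medium-only wells without cells; nearly all actives have a fitted effect of over 30% in size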
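HEK-293-SNCA-luc cells (1500/well) plated 24 h, then exposed 24 h to a dilution series; GF-AFC added 30 min at 37C, fluorescence 405/540 nm; normalised to medium-only and DMSO wells, Hill fit.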
IP6K1 inhibitor = Primary qHTS assay for small molecule inhibitors of Inositol hexaphosphate kinase 1 (IP6K1); Inositol hexakisphosphate kinase 1 (Homo sapiens), Q92551; IP6K1 kinase, ADP-Glo luminescence, 2 h; stronger effect = lower value; activity change, % (series mostly up to about 58 µM); 140,000 tested, 0.81% active; AID 1645851, 2021; in the data active = activity change below about -25%
Target sequence (Q92551 whole entry, looked up): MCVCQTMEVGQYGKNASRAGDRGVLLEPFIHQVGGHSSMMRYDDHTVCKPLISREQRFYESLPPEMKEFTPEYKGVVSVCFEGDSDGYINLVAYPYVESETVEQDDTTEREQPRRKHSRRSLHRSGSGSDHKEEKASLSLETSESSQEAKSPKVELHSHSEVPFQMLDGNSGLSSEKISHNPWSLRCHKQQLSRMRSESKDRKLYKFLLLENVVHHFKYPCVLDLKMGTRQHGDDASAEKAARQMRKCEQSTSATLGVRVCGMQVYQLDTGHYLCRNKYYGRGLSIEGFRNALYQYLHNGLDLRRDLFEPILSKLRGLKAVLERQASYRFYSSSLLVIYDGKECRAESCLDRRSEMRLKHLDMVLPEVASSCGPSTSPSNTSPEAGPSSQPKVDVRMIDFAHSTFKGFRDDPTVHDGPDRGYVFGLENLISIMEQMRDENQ
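ADP-Glo luminescence measures ADP made by human IP6K1 during a 2 h RT reaction with ATP/IP6 (mix at 1.3 mM/130 uM); top library doses 57.5 and 19.1 uM final.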
IP6K1 conf = Confirmatory qHTS assay for small molecule inhibitors of Inositol hexaphosphate kinase 1 (IP6K1). Potency, µM (doses to about 49 µM), without a hit: at the top dose activity change, negative = inhibition, usual class: inhibitors. recombinant IP6K1 kinase, ADP-Glo luminescence, 2 h. shares compounds with IP6K1 inhibitor. 1,200 tested, 13% active; note: potency is the fitted concentration of half-maximal effect; nearly all actives have a fitted effect of over 65% in size
The depositor's hits bear a star; i = inactive; ? = inconclusive; · = not tested or not shown; [ ] = dose if it differs, or a comment. Compounds with a hit are over-represented: about 1.1% of the library has one in this group of screens. Unless noted, calls come from the whole dose curve; as a rule, active = well fitted curve in the direction sought with a large enough effect; inconclusive = small, poorly fitted or top-dose-only effect, or another doubt; inactive = no such curve, though single readings can be large; an effect the other way counts as inactive or inconclusive. Unless noted, % is set by controls: 0 for no effect and ±100 for the full control effect.

SMILES | GPT2 inhibitor | SNCA expr inhib | HEK293 viab | IP6K1 inhibitor | others
COc1cc2c(cc1OC1CCCC1)NC(=O)C21CCN(c2cnccn2)CC1 | 3%[88.5 µM] | ? | -3%[87.6 µM] | -30* | IP6K1 conf=-19%
CCOc1ccc(CN(CCc2ccc3c(c2)OCO3)Cc2cccc(Br)c2)cc1 | · | 17% | 11% | -57*
N#Cc1cn([C@@H]2O[C@H](CO)[C@H](O)[C@@H]2O)c2ncnc(N)c12 | ? | · | -28% | -27* | IP6K1 conf=10µM*
COc1cc(C)[nH]c(=O)c1CNC(=O)c1c(C)n([C@H](C)C2CCOCC2)c2ccccc12 | i | · | 5% | -8
COP(=S)(OC)SCN1C(=O)c2ccccc2C1=O | i | 13%[25.6 µM] | -2%[23.9 µM] | -37* | IP6K1 conf=18µM*
COc1cc2c(cc1OCc1ccccc1)N(C(=O)c1c[nH]c3ccccc13)CC21CCN(C)CC1 | ? | ? | 25µM* | -4
O=C(Nc1ccc(Br)cc1C(=O)c1ccccc1)c1ccccc1 | · | 0% | 13% | -8
O=C(Nc1ccc(Br)cc1)c1cc(Br)cc(Br)c1O | 4% | 34%[25.6 µM] | -30%[23.9 µM] | -40* | IP6K1 conf=23µM*
CCOC(=O)[C@H]1CN(C(=O)OCC(C)(C)C)[C@]2(C)C(=O)N(CC3CC3)c3ccccc3[C@H]12 | -1%[27.3 µM] | ? | -3%[23.9 µM] | -12
CC(C)[C@H]1C(=O)N[C@H](CO)Cc2c[nH]c3cccc(c23)N1C | 15µM* | 0% | -15% | ·
O=C(Cc1ccc(F)cc1)N1CCN(Cc2ccccc2-c2cccnc2)CC1 | i | -5% | -22%[12.5 µM] | 2
CN(C)[C@@H]1C(=O)C(C(N)=O)=C(O)[C@@]2(O)C(=O)C3=C(O)c4c(O)cccc4[C@@](C)(O)[C@H]3C[C@@H]12 | 5% | 21% | 4% | -75* | IP6K1 conf=0%
COc1ccc2c3c1O[C@H]1[C@@H](O)C=C[C@H]4[C@@H](C2)N(C)CC[C@@]341 | i | -28% | 28% | 2
CC(C)OC(=O)c1ccnc2cc(C(OCCN3CCCCC3)c3ccccc3Cl)sc12 (centres undefined) | i | · | 30µM* | 0
Ic1ccccc1CNC1C2CCN(CC2)C1C(c1ccccc1)c1ccccc1 (centres undefined) | -2% | ? | 22µM* | ·
C=C(C)C(=O)O[C@H]1[C@@H]2[C@H](C)C(=O)O[C@@H]2C[C@@H](C)[C@@H]2C=CC(=O)[C@]21C | 4%[27.3 µM] | · | 4.6µM* | -5
COC(=O)N1CCN(C(=O)Cc2ccc(Cl)c(Cl)c2)[C@@H](CN2CCCC2)C1 | 4% | · | 1% | 8
Cc1cc(SCc2sc(-c3ccc(C(F)(F)F)c(F)c3)nc2C)ccc1OCC(=O)O | ? | 103% | -11% | -30* | IP6K1 conf=?
CCCN(CCC)[C@@H]1CCc2ccc3[nH]c(C#N)cc3c2C1 | 4% | · | -31% | -9
Cc1nc(-c2ccccc2Br)cc([C@H]2CN3CC[C@H]2C[C@@H]3CNC(=O)Nc2ccccc2)n1 | i | 8% | -20% | -9
CCOC(=O)[C@H]1CN([S+](=O)([O-])c2cccs2)[C@]2(C)C(=O)N(CC3CC3)c3ccccc3[C@H]12 | -47%[27.3 µM] | ? | ? | 5
NCC(O)c1cc(O)c(O)cc1F (centres undefined) | 10µM* | 12% | 7% | ·
COc1cc2c(cc1OCC1CC1)NC(=O)C21CCN(C(=O)c2cccc(C#N)c2)CC1 | 5%[88.5 µM] | 1%[87.6 µM] | 9%[87.6 µM] | -27* | IP6K1 conf=1%
c1ccc(O[C@H]2CNC3Cc4c([nH]c5ccccc45)C2C3)nc1 (some centres undefined) | · | · | · | 27
CCOC(=O)[C@@H]1[C@H]2c3ccccc3N(C)C(=O)[C@H]2N(C(=O)NCc2ccccc2)[C@@H]1c1ccccc1 | · | · | · | 0
SMILES | GPT2 inhibitor | SNCA expr inhib | HEK293 viab | IP6K1 inhibitor | others
CCOC(=O)[C@H]1CN(C(=O)/C=C/c2ccccc2)[C@]2(C)C(=O)N(CC3CC3)c3ccccc3[C@H]12 | -2%[27.3 µM] | 3%[25.6 µM] | -8%[23.9 µM] | -13
CN1CC[C@]23c4c5ccc(O)c4O[C@H]2[C@@H](O)C=C[C@H]3[C@H]1C5 | 28µM* | 11% | 22% | 2
CCOC(=O)[C@H]1CN(C(=O)Nc2ccc3c(c2)OCO3)[C@]2(C)C(=O)N(CC3CC3)c3ccccc3[C@H]12 | i | 34%[25.6 µM] | -3%[23.9 µM] | 7
O=C(Cc1cccc(Cl)c1)N1CCN(Cc2ccccc2-c2cccnc2)CC1 | -9% | -1% | -2%[12.5 µM] | 7
CC(C)=CCC[C@]1(C)C=Cc2c(O)c3c(c(CC=C(C)C)c2O1)O[C@]12C(=C[C@@H]4CC1C(C)(C)O[C@@]2(C/C=C(/C)C(=O)O)C4=O)C3=O | i | · | 1.9µM* | -25*
NC1=NC(=O)N2CC12 (centres undefined) | -7% | 9.6µM* | -15% | ·
COC1CC(O[C@H]2CC[C@]3(C=O)C4CC[C@]5(C)[C@@H](C6=CC(=O)OC6)CC[C@]5(O)[C@@H]4CC[C@@H]3C2)OC(C)C1O[C@@H]1O[C@H](CO)[C@@H](O[C@@H]2O[C@H](CO)[C@@H](O)[C@H](O)[C@H]2O)[C@H](O)[C@H]1O (some centres undefined) | -6%[17.1 µM] | · | 5.7µM* | 8
C[C@@H]1CN(Cc2ccc(F)cc2)CCN1C(=O)COc1ccc(Cl)cc1NC(N)=O | 0% | · | -36% | -6
COC(=O)[C@]12CCCC(C)(C)C1CCc1cc(C(C)C)c(O)c(O)c12 (some centres undefined) | -28%[27.3 µM] | · | -23% | 19
COc1cc2c(cc1OCc1ccccc1)NC(=O)C21CCN(c2cnccn2)CC1 | 2%[88.5 µM] | 10%[87.6 µM] | -10%[87.6 µM] | -29* | IP6K1 conf=?
COc1cc(O)c2c(c1)/C=C/C[C@@H](O)[C@@H](O)C(=O)CCC[C@H](C)OC2=O | 3%[27.3 µM] | · | -30% | 1
C[C@@]12OC(=O)[C@]1([C@@H](O)[C@@H]1C=CCCC1)NC(=O)[C@H]2CCCl | i | 0.14µM* | ? | ·
CN(C)[C@@H]1C(=O)C(C(N)=O)=C(O)[C@@]2(O)C(=O)C3=C(O)c4c(O)ccc(Cl)c4[C@@](C)(O)C3C[C@@H]12 (some centres undefined) | i | · | -48% | 16
C[C@]12CC[C@H](O)C[C@@H]1CC[C@@H]1[C@@H]2CC[C@]2(C)[C@@H](C3=CC(=O)OC3)CC[C@]12O | i | · | -37% | 6
CCOc1ccc(CN(CCc2ccc3c(c2)OCO3)Cc2ccc(C)cc2)cc1 | · | 0% | 11% | -2
Cc1sc2c(c1C)C(c1ccc(Cl)cc1)=N[C@@H](CC(N)=O)c1nnc(C)n1-2 | -7% | · | ? | 6
